# Assay results reported in PubChem BioAssay (EPA / NIEHS).
# Inconclusive results are not listed. Calls of active or inactive are those of the source. The calls were made as follows, unless noted: active = hit-call score of the fitted dose curve at least 0.9, where 1 is the maximum; inactive = score below 0.9.
# Columns and labels:
# [1] = CCTE_Harrill_HTTr_Viability_MCF7: CCTE's 6-hour Cell Viability Assessment for the High-Throughput Transcriptomics (HTTr) Platform, in MCF-7 cells cultured in DMEM + 10% fetal bovine serum, Harrill Lab (AID 2284010)
# Procedure, shortened: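 Membrane integrity was scored by high-content imaging of propidium iodide dye exclusion after a 6 h exposure across an eight-point dilution series. Data were fitted bidirectionally relative to DMSO as negative control and baseline.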
# [2] = CCTE_Harrill_HTTr_Apoptosis_MCF7: CCTE's 6-hour Apoptosis Assessment for the High-Throughput Transcriptomics (HTTr) Platform, in MCF-7 cells cultured in DMEM + 10% fetal bovine serum, Harrill Lab (AID 2284011)
# Procedure, shortened: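 Cells are dosed with test chemicals at eight concentrations and imaged 6 hours later for caspase-3/7 activity using a green fluorogenic detection reagent. Activity is fitted in both directions against DMSO controls.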
# [3] = CCTE_Shafer_MEA_acute_spike_number: CCTE's Neural Acute Assay for Total Number of Spikes, Shafer Lab (AID 2284008);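 as to AC50: curve fitted for decrease in spike count so AC50 reflects inhibitors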
# Procedure, shortened: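 Cortical neurons from rat, matured to DIV 13 or 15 on microelectrode arrays, are recorded at 37 C before and during 40-min exposure to 0.03-40 uM compound. Wells need >/= 10 active electrodes.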
# [4] = CCTE_Shafer_MEA_acute_firing_rate_mean: CCTE's Neural Acute Assay for Mean Firing Rate, Shafer Lab (AID 2284009);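 also: analyzed for loss of signal so actives lower firing rate relative to DMSO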
# Procedure, shortened: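 Percent change in well-mean firing rate was derived from extracellular spikes detected at 8x rms noise (300-5000 Hz band-pass) before and after a 40-min compound exposure. Cultures were primary rat cortical neurons, tested at 0.03-40 uM.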
# [5] = CCTE_Shafer_MEA_acute_burst_number: CCTE's Neural Acute Assay for Single-Electrode Bursts, Shafer Lab (AID 2284013)
# Procedure, shortened: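 Spontaneous network activity of primary rat cortical neurons was recorded extracellularly on microelectrode arrays at 37 C, with 40-min periods before and during exposure to 0.03-40 uM compound on DIV 13 or 15.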
# [6] = CCTE_Harrill_HTTr_CellCount_MCF7: CCTE's Cell Proliferation Assessment for the High-Throughput Transcriptomics (HTTr) Platform, Harrill Lab (AID 2284012; active = hit-call score of the fitted dose curve at least 0.9, where 1 is the maximum;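 also: cells exposed to compound for six hours; intended direction is loss of nuclei count meaning fewer cells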)
# Procedure, shortened: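 MCF-7 cells were exposed for 6 h to an eight-point dilution series; Hoechst-labeled nuclei were counted by high content imaging. Curves were fitted bidirectionally against DMSO as negative control and baseline, with signal loss indicating reduced cell count.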
structure (smiles),measurement,setting,value
O=c1[nH]c(=O)[nH]c(=O)[nH]1,outcome,[1],inactive
Nc1ccc(N=Nc2ccc(-c3ccc(N=Nc4c(S(=O)(=O)O)cc5cc(S(=O)(=O)O)c(N=Nc6ccccc6)c(O)c5c4N)cc3)cc2)c(N)c1,outcome,[1],inactive
same,outcome,[2],inactive
Oc1c(I)cc(I)cc1I,outcome,[1],inactive
CCC(=O)c1ccccc1,outcome,[1],inactive
O=[N+]([O-])c1ccc2c3c(cccc13)CC2,outcome,[1],inactive
CCNc1nc(NC(C)(C)C)nc(SC)n1,outcome,[1],inactive
[O-][Cl+2]([O-])O,outcome,[1],inactive
CCOP(=S)(OCC)Oc1ccc(S(C)=O)cc1 (configuration not stated),outcome,[1],inactive
same,outcome,[2],inactive
COC(=O)Cc1ccccc1,outcome,[3],inactive
same,outcome,[4],inactive
same,outcome,[1],inactive
same,outcome,[5],inactive
CC(C)C1CCC(Cc2ccc(Cl)cc2)C1(O)Cn1cncn1 (configuration not stated),outcome,[1],inactive
same,outcome,[2],inactive
NC(=O)O,outcome,[1],inactive
O=C(O)C(F)(F)C(F)(F)C(F)(F)C(F)(F)C(F)(F)C(F)(F)F,outcome,[1],inactive
C1CCC(NC2CCCCC2)CC1,outcome,[1],inactive
same,outcome,[2],inactive
CCC[CH2][Sn]([CH2]CCC)([CH2]CCC)[O]C(=O)c1ccccc1,AC50,[1],15.6 µM (active)
same,AC50,[2],11.5 µM (active)
CNC(=O)O/N=C/C(C)(C)S(C)=O (configuration not stated),outcome,[1],inactive
same,outcome,[2],inactive
Oc1cccc2cccnc12,outcome,[1],inactive
ClC(Cl)=C(Cl)C(Cl)=C(Cl)Cl,outcome,[1],inactive
O=C(OC1CCCCC1)c1ccccc1C(=O)OC1CCCCC1,outcome,[1],inactive
same,outcome,[2],inactive
C[C@@H](Oc1ccc(Cl)cc1Cl)C(=O)O,outcome,[1],inactive
COC(=O)c1sccc1S(=O)(=O)NC(=O)Nc1nc(C)nc(OC)n1,outcome,[1],inactive
same,outcome,[2],inactive
C=CC#N,outcome,[1],inactive
CCN1CCC2(CC1)COc1cc3c(cc12)N(C(=O)c1ccc(-c2ccc(-c4nnc(C)o4)cc2C)cc1)CC3,AC50,[3],7.7 µM (active)
same,AC50,[4],7.7 µM (active)
same,AC50,[1],66.2 µM (active)
same,outcome,[6],inactive
same,outcome,[5],inactive
